Experimental data as given in PubChem BioAssay AID1159580 (chemical genetic matrix, 2015).
“And” between values parts separate entries of the source, which are not always exact repeats. Equal values may be shown once. In all, about 5,500 compounds went through this assay and about 2,000 (36%) were called active. About 18% were inconclusive and are not listed. No stated cut-off is given here; in the data, active means normalized growth mostly below about 0.91 (no sharp cut-off); inconclusive means no clear call, values can overlap the other calls; inactive means mostly above about 0.92. The list shows a part of the results.

Assay: chemical genetic growth profiling, strain panel (AID 1159580);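 further: tested at 20 µM; growth read once vehicle control cultures reached saturation at 30 °C; 1 = growth at the plate median or of vehicle wells; lower values mean less growth of the strain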
Details: S. cerevisiae deletion strains, growth OD

Measured: normalized growth

CCC(=O)OCC(=O)C1(OC(=O)CC)C(C)CC2C3CCC4=CC(=O)C=CC4(C)C3(Cl)C(O)CC21C (stereo unspecified)
inactive: locus YAL021C, strain ccr4, hits give low values 0.99 | locus YAL026C, strain drs2, hits give low values 1 | locus YAL030W, strain snc1, hits give low values 0.999 | locus YBL061C, strain skt5, hits give low values 0.98 | locus YBR009C, strain hhf1, hits give low values 0.996 | locus YBR021W, strain FUR4, hits give low values 1.04 | locus YBR023C, strain chs3, hits give low values 0.979 | locus YBR171W, strain sec66, hits give low values 0.963 | locus YBR229C, strain ROT2, hits give low values 1.02 | locus YBR231C, strain swc5, hits give low values 0.972 | locus YBR279W, strain paf1, hits give low values 0.99 | locus YCL011C, strain gbp2, hits give low values 1 | locus YCL016C, strain dcc1, hits give low values 1.01 | locus YCL029C, strain bik1, hits give low values 0.993 | locus YCL061C, strain MRC1, hits give low values 0.991 | locus YCL069W, strain vba3, hits give low values 0.977 | locus YCR088W, strain abp1, hits give low values 0.993 | locus YDL005C, strain med2, hits give low values 0.97 | locus YDL035C, strain GPR1, hits give low values 1.03 | locus YDL040C, strain nat1, hits give low values 0.973 | locus YDL074C, strain BRE1, hits give low values 1.03 | locus YDL101C, strain DUN1, hits give low values 1.01 | locus YDL185W, strain tfp1, hits give low values 0.998 | locus YDL192W, strain arf1, hits give low values 0.997 | locus YDR001C, strain nth1, hits give low values 0.989 | locus YDR069C, strain doa4, hits give low values 0.959 | locus YDR101C, strain arx1, hits give low values 0.969 | locus YDR137W, strain rgp1, hits give low values 0.932 | locus YDR150W, strain NUM1, hits give low values 1.01 | locus YDR159W, strain sac3, hits give low values 0.959 | locus YDR162C, strain NBP2, hits give low values 1.04 | locus YDR195W, strain ref2 0.975 | locus YDR297W, strain sur2, hits give low values 0.979 | locus YDR318W, strain mcm21, hits give low values 0.993 | locus YDR334W, strain swr1, hits give low values 0.991 | locus YDR335W, strain msn5, hits give low values 0.966 | locus YDR388W, hits give low values 0.99 | locus YDR392W, strain spt3, hits give low values 1.03 | locus YDR502C, strain sam2, hits give low values 0.994 | locus YEL003W, strain gim4, hits give low values 0.973 | locus YEL037C, strain rad23, hits give low values 0.975 | locus YEL061C, strain CIN8 (second series), hits give low values 0.975 | locus YEL061C, strain CIN8, hits give low values 1.01 | locus YER015W, strain faa2, hits give low values 0.986 | locus YER016W, strain bim1, hits give low values 0.996 | locus YER110C, hits give low values 0.984 | locus YER111C, strain swi4, hits give low values 0.967 | locus YER155C, strain BEM2 (second series), hits give low values 0.995 | locus YER155C, strain BEM2, hits give low values 1.01 | locus YER167W, strain BCK2, hits give low values 1.02 | locus YFR010W, strain ubp6, hits give low values 0.957 | locus YGL078C, strain dbp3, hits give low values 0.99 | locus YGL086W, strain mad1, hits give low values 0.989 | locus YGL167C, strain pmr1, hits give low values 0.948 | locus YGL173C, strain kem1, hits give low values 0.952 | locus YGL227W, strain vid30, hits give low values 0.983 | locus YGL240W, strain doc1, hits give low values 0.974 | locus YGL248W, strain PDE1, hits give low values 1.02 | locus YGL253W, strain hxk2, hits give low values 0.926 | locus YGR135W, strain pre9, hits give low values 1 | locus YGR229C, strain SMI1, hits give low values 1.03 | locus YGR252W, strain gcn5, hits give low values 1.02 | locus YHR013C, strain ard1, hits give low values 0.987 | locus YHR027C, strain rpn1, hits give low values 0.999 | locus YHR030C, strain SLT2, hits give low values 1.01 and 1.11 | locus YHR079C, strain IRE1 (second series), hits give low values 0.985 | locus YHR079C, strain IRE1, hits give low values 1.05 | locus YHR094C, strain hxt1, hits give low values 0.989 | locus YHR129C, strain ARP1, hits give low values 1.02 | locus YHR142W, strain chs7, hits give low values 0.913 | locus YHR200W, strain rpn10, hits give low values 0.99 | locus YIL066C, strain RNR3, hits give low values 1.03 | locus YIL073C, strain SPO22, hits give low values 1.01 | locus YIL125W, strain kgd1, hits give low values 0.99 | locus YIR030C, strain dcg1, hits give low values 0.984 | locus YJL092W, strain hpr5, hits give low values 0.978 | locus YJL095W, strain BCK1 (second series), hits give low values 0.982 | locus YJL095W, strain BCK1, hits give low values 1.02 and 1.04 | locus YJL115W, strain asf1, hits give low values 0.973 | locus YJL129C, strain trk1, hits give low values 0.922 | locus YJL134W, strain LCB3, hits give low values 1.01 | locus YJL154C, strain vps35, hits give low values 0.965 | locus YJL164C, strain tpk1, hits give low values 1.01 | locus YJL166W, strain qcr8, hits give low values 0.947 | locus YJL168C, strain set2, hits give low values 0.991 | locus YJL187C, strain SWE1 (second series), hits give low values 1
